# Screening results from PubChem BioAssay.
# Hits are enriched below; roughly 0.45% of the tested compounds scored in any of these assays.
# FadD28 binding: inhibitors of FadD28 bisubstrate probe binding, primary screen, biochemical, fluorescence polarization, single point | AID 588549, 2011 | hit rate 0.22% among 360,000 | Mycobacterium tuberculosis FadD28 fatty-acid-AMP ligase | inhibition, % at 12.5 µM; in the data active = inhibition above about 8.5%, passing the limit was not always enough
# BioA inh-1: M. tuberculosis BioA enzyme inhibitors, primary screen, biochemical, plate reader, single point, HTS; 7,8-diaminopelargonic acid synthase BioA (Mycobacterium tuberculosis); purified M. tuberculosis BioA enzyme; inhibition, % at 9.99 µM; hit rate 0.096% among 360,000; AID 602481, 2012; in the data active = inhibition above about 40%
# Y pestis TopoI: Yersinia pestis topoisomerase I inhibitors, primary screen, biochemical, cleavage product accumulation, plate reader, single point | Y. pestis Topo-I cleavage product accumulation | activity, % at 10 µM | hit rate 0.064% among 360,000; in the data active = activity above about 50%, passing the limit was not always enough
# TcdB inh: TcdB glycohydrolase inhibitors, primary screen, biochemical, single point, plate reader. Toxin B (Clostridioides difficile), P18177. TcdB glycohydrolase enzymatic assay. inhibition, % at 9.99 µM. hit rate 0.24% among 350,000. AID 652162, 2013; in the data active = inhibition above about 10%
# BioA inh-2: Mtb BioA enzyme inhibitors, dose response, biochemical, plate reader, cherry-pick samples, set 03 | shares compounds with BioA inh-1 | purified BioA enzyme | max activity, % | 310 tested, under 10 active | AID 651679, 2012;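 also: top concentration of the dilution series was 10 µM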
# Target sequence (P9WQ81 whole entry, looked up): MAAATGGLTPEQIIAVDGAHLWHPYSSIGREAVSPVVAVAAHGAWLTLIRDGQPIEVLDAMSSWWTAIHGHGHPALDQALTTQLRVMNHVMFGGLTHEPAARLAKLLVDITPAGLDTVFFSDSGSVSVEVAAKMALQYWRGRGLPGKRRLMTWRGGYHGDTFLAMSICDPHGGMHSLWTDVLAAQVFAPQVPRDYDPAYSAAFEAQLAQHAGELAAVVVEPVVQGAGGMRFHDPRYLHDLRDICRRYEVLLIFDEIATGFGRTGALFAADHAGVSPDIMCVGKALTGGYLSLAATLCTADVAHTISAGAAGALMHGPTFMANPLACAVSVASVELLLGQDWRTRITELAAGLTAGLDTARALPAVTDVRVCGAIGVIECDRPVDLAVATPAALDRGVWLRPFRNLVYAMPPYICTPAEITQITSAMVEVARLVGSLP
# HepG2 tox 2: cytotoxicity in HepG2 cells, dose response, cytotoxicity control, cell-based, plate reader, cherry-pick, two tests | max activity, % | shares compounds with BioA inh-1 | 310 tested, under 10 active | AID 651898, 2012
# NIH3T3 tox 5: cytotoxicity in NIH3T3 fibroblasts, dose response, cytotoxicity control, cell-based, plate reader, cherry-pick, two tests; 310 tested, under 10 active; AID 651900, 2012; activity change, negative = cytotoxicity, % at 26 µM; shares compounds with BioA inh-1
# * hit, by the source's call; i = inactive; x = not tested or not shown; [ ] = remark or other dose. Unless noted, no rule for the calls is given here.
SMILES,FadD28 binding,BioA inh-1,Y pestis TopoI,TcdB inh,BioA inh-2,HepG2 tox 2,NIH3T3 tox 5
COc1cccc(NC(=O)Cn2nnc(-c3ccccc3N)n2)c1,14.7*,1.7,-6.9,x,x,x,x
O=C(C[C@H]1C[C@@H]2c3cc(NC(=O)c4cccnc4)ccc3O[C@@H]2[C@@H](CO)O1)NCC(F)(F)F,x,44.1*,x,0.0,-5.0,i,-0.3
CN1CCN(C(=O)C[C@H]2C[C@@H]3c4cc(NC(=O)c5cccnc5)ccc4O[C@@H]3[C@H](CO)O2)CC1,x,3.4,x,x,x,x,x
CC(=O)c1ccc(N2CCN(C(=O)Cc3ccccc3)CC2)c(F)c1,-2.1,55.1*,5.8,0.5,-5.2,20.3,2.1
CCc1ccccc1NC(=S)N(Cc1ccc(C(=O)O)cc1)Cc1ccc(OC)c(OC)c1,-1.1,0.3,7.4,13.2*,x,x,x
Oc1ccc(/C=N/N2CCN(c3ccccn3)CC2)cc1,-0.4,-2.3,0.8,13.0*,x,x,x
C[C@H](CO)N1C[C@H](C)[C@@H](CN(C)S(=O)(=O)c2ccc([N+](=O)[O-])cc2)OCc2ccccc2-c2ccccc2C1=O,x,x,x,-12.5,x,x,x
C#CCOCCOCCOCCNc1nc(N2CCN(C(=O)CCCCCCCCCCNC(=O)[C@H]([C@@H](C)CC)n3cc(CCCCCN)nn3)CC2)nc(N2CCN(C(=O)CCCCCCCCCCNC(=O)[C@H]([C@@H](C)CC)n3cc(CCCCN=C(N)N)nn3)CC2)n1,-9.2,-1.7,104.9*,x,x,x,x
CC(=O)c1c(C)[nH]c(C(=O)Nc2cccnc2)c1C,-2.2,58.0*,1.2,x,-4.9,-11.5,2.7
Cc1ccc(NS(=O)(=O)c2cc([N+](=O)[O-])ccc2NNC(=S)Nc2cc(C)ccc2C)c(C)c1,-3.5,0.7,-21.6,x,x,x,x
O=C(NNC(=O)c1ccc2ccccc2c1)c1cccc(F)c1,-4.2,-0.1,5.5,-0.2,x,x,x
COc1cccc(C#Cc2ccc([C@@H]3[C@H](CO)N4C(=O)CN(S(=O)(=O)c5ccccc5C)C[C@@H]34)cc2)c1,x,x,x,0.2,x,x,x
O=C(C[C@@H]1C[C@H]2c3cc(NC(=O)c4cccnc4)ccc3O[C@H]2[C@@H](CO)O1)NCc1cc(F)ccc1F,x,41.2*,x,-0.1,5.7,i,1.3[23.5 µM]
C[C@H]1CCCCO[C@@H](CN(C)C(=O)c2ccncc2)[C@@H](C)CN([C@@H](C)CO)C(=O)c2cc(N(C)C)ccc2O1,x,-1.0,x,-30.4,x,x,x
Cc1cc(C)n2nc(C(=O)Nc3cccnc3)nc2n1,-2.6,65.4*,-1.9,x,-7.3,-11.8,3.3
CN(C)C(=O)C[C@@H]1C[C@@H]2c3cc(NC(=O)c4cccnc4)ccc3O[C@@H]2[C@@H](CO)O1,x,47.7*,x,0.5,-7.5,i,-0.5
CC(=O)c1ccc(N2CCN(c3ncccn3)CC2)c([N+](=O)[O-])c1,-2.7,66.8*,3.5,1.7,-1.9,-9.1,-1.3
C[C@@H]1CN([C@H](C)CO)C(=O)Cc2cc(NC(=O)Cn3cnnn3)ccc2O[C@H]1CN(C)Cc1ccc2c(c1)OCO2,x,62.6*,x,0.0,-6.7,i,6.7[23.5 µM]
CC(C)C#Cc1cnc2c(c1)C(=O)N([C@@H](C)CO)C[C@H](C)[C@@H](CN(C)C(=O)c1cnccn1)O2,x,-0.2,x,-5.2,x,x,x
Nc1ccc2c(c1)-c1ccccc1S(=O)(=O)N2,25.4*,x,-25.5,x,x,x,x
CCC(/C=C1\Oc2ccc(OC)cc2N1C)=C\c1sc2ccccc2[n+]1CCCS(=O)(=O)[O-],-3.5,-0.6,-4.9,-1.0,x,x,x
COc1cccc(NC(=O)CCC2CCN(C(=O)c3ccc(C(C)=O)s3)CC2)c1,-4.0,71.8*,19.2,0.8,2.4,-13.3,-0.2
O=C(Nc1sc(-c2ccccc2)cc1C(=O)O)c1ccccc1,18.9*,7.8,3.9,0.9,x,x,x
C[C@H]1CN([C@@H](C)CO)C(=O)Cc2cc(NC(=O)Cn3cnnn3)ccc2O[C@H]1CN(C)Cc1ccc2c(c1)OCO2,x,6.1,x,-0.4,x,x,x
COc1ccc(NC(=O)Nc2cccc([N+](=O)[O-])c2)cc1Cl,16.4*,2.0,-17.9,1.2,x,x,x
SMILES,FadD28 binding,BioA inh-1,Y pestis TopoI,TcdB inh,BioA inh-2,HepG2 tox 2,NIH3T3 tox 5
COc1ccc(-c2nc(-c3ccccc3)c(-c3cc([N+](=O)[O-])ccc3C)[nH]2)cc1O,5.9,-0.2,-13.7,x,x,x,x
CC(=O)c1ccc(N2CCN(c3ccc(C(N)=O)cc3[N+](=O)[O-])CC2)cc1,-3.7,x,7.5,1.4,x,x,x
Cc1cccc(N2C(N)=C(C#N)C(C#N)(C#N)C2c2ccccc2)c1 (configuration not stated),2.0,1.5,5.0,x,x,x,x
C[C@@H]1CN([C@@H](C)CO)C(=O)Cc2cc(NC(=O)Cn3cnnn3)ccc2O[C@H]1CN(C)Cc1ccc2c(c1)OCO2,x,55.6*,x,-0.7,-5.8,i,-4.8
O=C(NCC[C@H]1CC[C@H](NS(=O)(=O)c2ccccc2)[C@@H](CO)O1)c1ccccc1F,x,-2.1,x,0.4,x,x,x
CC(=O)c1ccc(N2CCN(C(=O)c3ccc(Br)cc3)CC2)c(F)c1,-3.0,92.8*,23.2,x,-5.5,-10.7,2.1
O=C(O)c1cc(-c2ccccc2)nc2ccccc12,-0.2,-0.6,0.8,1.8,x,x,x
CCCCCCN1C[C@H](n2cc(-c3ccc(F)cc3)nn2)[C@@H](O)C[C@@H]1c1ccc(OC)cc1,-2.8,-1.2,-3.3,-0.7,x,x,x
C[C@@H]1CN([C@@H](C)CO)C(=O)c2ccccc2-c2ccccc2CO[C@H]1CN(C)S(=O)(=O)c1cccs1,x,0.2,x,1.4,x,x,x
C#CC[N+](C)(C)CCCCCCCCCC,-0.2,-5.1,-11.8,0.5,x,x,x
Cn1cc(C(CO)Cc2ccccc2)c2ccccc21 (configuration not stated),1.0,-0.1,3.4,19.7*,x,x,x
COc1ccc(/C=C(\C#N)C(=O)Nc2ccccn2)cc1,-1.8,-1.4,5.1,0.7,x,x,x
COC(=O)c1c(C)cc(O)c(C=O)c1O,0.1,-1.8,1.8,x,x,x,x
O=C(Cn1nnc(-c2ccccc2)n1)NNC(=O)c1ccc(Br)cc1,-3.9,x,55.7*,-0.8,x,x,x
O=C(c1ccncc1)N1CC2(C1)[C@H](c1ccccc1)[C@@H](CO)N2C(=O)c1ccncc1,x,x,x,-0.2,x,x,x
